According to PubChem BioAssay AID2599 (Sanford-Burnham Center for Chemical Genomics, 2010):
Out of some 330,000 compounds screened, about 5,800 (1.8%) were called active.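 The calls were made as follows: active = inhibition above about 50% at the single tested dose (limit read from the data); inactive = the rest.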 The list comes from a sample in which actives are over-represented; it also holds similar structures and randomly drawn compounds.

The molecules below were run against Sentrin-specific protease 6 (Homo sapiens) (UniProt Q9GZR1) (assay: SENP6 protease inhibitors, primary screen, biochemical, luminescence, uHTS (AID 2599;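 also: plate controls were DMSO wells with enzyme for no effect and DMSO wells lacking enzyme for full effect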)). Conditions: Recombinant SENP6 catalytic domain, aminoluciferin luminescence; at 10 µM; stronger effect = higher value.
Sequence of Sentrin-specific protease 6 (Homo sapiens) (Q9GZR1 628-1112 limits assumed): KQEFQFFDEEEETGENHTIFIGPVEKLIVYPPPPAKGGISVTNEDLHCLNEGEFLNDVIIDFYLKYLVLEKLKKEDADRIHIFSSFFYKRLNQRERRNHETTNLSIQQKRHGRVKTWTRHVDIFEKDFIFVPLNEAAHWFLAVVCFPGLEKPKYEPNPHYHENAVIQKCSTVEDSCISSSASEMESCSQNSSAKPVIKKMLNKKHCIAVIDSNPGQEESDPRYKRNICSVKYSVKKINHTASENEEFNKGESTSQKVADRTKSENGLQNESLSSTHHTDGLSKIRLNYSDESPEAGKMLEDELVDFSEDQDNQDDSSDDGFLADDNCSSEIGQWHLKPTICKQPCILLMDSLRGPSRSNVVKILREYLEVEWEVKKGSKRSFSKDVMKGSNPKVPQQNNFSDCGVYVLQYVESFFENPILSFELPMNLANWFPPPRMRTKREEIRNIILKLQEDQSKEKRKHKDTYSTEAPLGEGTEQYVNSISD

Row | SMILES | inhibition
1 | C/C(CCc1c[nH]c2ccccc12)=N\O | -0.527% (inactive)
2 | CCOC(=O)c1c(N)n(Cc2ccccc2)c2nc3ccccc3nc12 | 29.7% (inactive)
3 | CC[N+](CC)(CC)CCCCCCCCCC[N+](CC)(CC)CC | -14.6% (inactive)
4 | COc1cc(Cn2c(N)c(C(=O)NCc3ccco3)c3nc4ccccc4nc32)cc(OC)c1OC | 83.6% (active)
5 | COc1ccc(NC(=O)N2CCC3(CC2)OCCO3)c(OC)c1 | -19.7% (inactive)
6 | CCCCCCCCCCCCn1ccc(=N)cc1 | -35.7% (inactive)
7 | C/C(=N/O)c1ccc2ccc3ccccc3c2c1 | 53.8% (active)
8 | O=c1[nH]c(=O)n(-c2ccc(F)cc2)c(O)c1C=NCCN1CCCCC1 | -0.13% (inactive)
9 | O=[N+]([O-])c1cnc2ccc3ccccc3c2c1 | -4.31% (inactive)
10 | Cc1cc2ccccn2c1C(C[N+](=O)[O-])c1c(F)cccc1Cl (stereo not given) | -24.7% (inactive)
11 | O=C(Nc1cccc2ccccc12)N1CCC2(CC1)OCCO2 | 63.7% (active)
12 | CCOC(=O)c1c(N)n(CCN2CCOCC2)c2nc3ccccc3nc12 | -28.7% (inactive)
13 | O=C(NC(=S)N1C[C@H]2C[C@H](C1)c1cccc(=O)n1C2)c1ccc(F)cc1 | 0.817% (inactive)
14 | O=C(c1cc(-c2ccncc2)nc2ccccc12)N1CCC2(CC1)OCCO2 | 5.91% (inactive)
15 | CC(=O)N1CN2CN(C(C)=O)CC(C(=O)c3ccc(Br)cc3)(C2)C1 | -9.66% (inactive)
